Source: PubChem (National Center for Advancing Translational Sciences (NCATS))
CHX counter = affects cycloheximide protein synthesis inhibition readout, counter-screen | cell reporter, cycloheximide protein synthesis inhibition counterscreen | max response, % | hit rate 12% among 300,000; in the data active = max response mostly above about 13%, no sharp cut-off; inactive = mostly below about 14%; note: read at 38.3 µM for the half of the compounds with a filed dose; 0% is about no effect
HCMV inh = inhibitors of human cytomegalovirus. hit rate 4.5% among 410,000. HFF cells, HCMV-luciferase reporter, 72 h; stronger effect = lower value. AID 1259415. activity change, negative = inhibition, % at 57.5 µM; in the data active = activity change below about -60%; inconclusive = no clear call, values can overlap the other calls; inactive = above about -39%; note: % is set by controls: 0 for no effect and ±100 for the full control effect
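Compounds were evaluated in HFFs infected with an HCMV luciferase reporter virus (MOI 1 PFU/cell). Luciferase in lysates collected 72 h post infection served as the replication measure.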
HCV inhibitor = HCV inhibition. Huh7.5.1 HCVcc-Cre infection, luciferase reporter, 44 h. Potency, µM (highest dose often 41.8 µM), for the others: at the highest dose activity change, negative = inhibition, hits mostly inhibitors. hit rate 3.4% among 340,000. AID 651820; note: potency is the fitted concentration of half-maximal effect; % is set by controls: 0 for no effect and ±100 for the full control effect
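After 44 h co-culture of compound, cells and HCVcc-Cre (~0.5 moi), substrate is added for 15 min at room temperature and luciferase measured over 15 sec. Cells were seeded at 1,000/well and pre-cultured 4 h.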
Shiga toxin inh = blocks Shiga toxin action in Vero cells; inhibition, % at 38.7 µM; hit rate 9.2% among 290,000; Vero cells, Shiga toxin protein synthesis inhibition reporter; in the data active = inhibition mostly above about 28%, no sharp cut-off; inactive = mostly below about 43%; note: 0% is about no effect
Pf growth 96h = P. falciparum growth inhibition at 96 hour, primary screen for plastid delayed-death inhibitors; P. falciparum luciferase reporter growth, 96 h; hit rate 6.9% among 320,000; Potency, µM (doses to about 28.7 µM), for inactives: at the highest dose activity change, negative = inhibition, hits mostly inhibitors; note: potency is the fitted concentration of half-maximal effect; % is set by controls: 0 for no effect and ±100 for the full control effect
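P. falciparum expressing integrated firefly luciferase grown in erythrocytes (2% hematocrit, 0.05% parasitemia final) with compounds for 96 hours at 37 C, 5% CO2. Growth inhibition read as loss of luminescence after adding luciferase detection reagent.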
Pf growth 48h = inhibits P. falciparum growth in the first generation, 48 h; P. falciparum luciferase growth in erythrocytes, 48 h; AID 504832; hit rate 5.9% among 310,000; Potency, µM (doses to about 28.7 µM), for the others: at the top dose activity change, negative = inhibition, usual class: inhibitors; note: potency is the fitted concentration of half-maximal effect; % is set by controls: 0 for no effect and ±100 for the full control effect
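In quantitative HTS format, infected erythrocytes bearing luciferase-reporter parasites were treated for a single generation at 37 C. Luminescence after adding detection reagent served as the growth measure.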
Starred values were filed as active, the others as inactive; i = inactive; ? = inconclusive; . = not tested or not shown; [ ] = dose if it differs, or a comment. Rows were chosen to be rich in hits. Some 21% of all compounds tested hit in one or more screens of this group. Unless noted, calls come from the whole dose curve; as a rule, active = well fitted inhibition curve with a large enough effect; inconclusive = small, poorly fitted or top-dose-only effect, or another doubt; inactive = no such curve, though single readings can be large or run the other way.

SMILES | CHX counter | HCMV inh | HCV inhibitor | Shiga toxin inh | Pf growth 96h | Pf growth 48h
CCOc1cccc2cc(-c3nc(-c4ccc(Cl)cc4)c(C)s3)c(=O)oc12 | . | -7.3 | . | . | . | .
O=[N+]([O-])c1ccc(/C=C/c2ccc3ccccc3n2)cc1 | 20.7* | ? | -6.8% | 30.0 | 12.9% | i
CCOC(=O)N1CCN(c2c(NC3CCN(Cc4ccccc4)CC3)c(=O)c2=O)CC1 | -5.7 | -64.2* | -13.7% | -19.3 | ? | .
CC(C)NC(=O)Cc1csc2nc(-c3ccccc3)cn12 | . | 2.2 | . | . | . | .
CC(=O)Nc1cccc(NC(=O)c2cccc(Cl)c2)c1 | . | -5.4 | . | . | . | .
C/C(=N\Nc1ncc(Cl)cc1Cl)c1ccc2c(c1)OCO2 | 13.1 | 29.6 | 0.3% | 57.7 | 54.0% | 13.2%
O=C1C(CCC(O)c2ccc(F)cc2)C(c2ccc(O)cc2)N1c1ccc(F)cc1 (stereo not drawn) | . | . | . | . | -2.5% | -7.8%
CCc1ccc(-n2nc(CO)c(C(=O)NCCCCc3ccccc3)n2)cc1 | . | -24.2 | . | . | . | .
CC1(C)Cc2c(sc(NC(=O)c3ccc(C(=O)c4ccccc4)cc3)c2C(N)=O)C(C)(C)N1 | 5.5 | -99.8* | ? | -21.3 | ? | ?
O=C(c1cc(Cl)ccc1Cl)N1CCN(c2ccccn2)CC1 | -6.7 | ? | 1.4% | -10.7 | -17.8% | 8.0%
O=C(NCCCN1CCOCC1)c1ccc(NS(=O)(=O)c2ccccc2)cc1 | 13.2 | 4.4 | 27.3% | -5.5 | 1.9% | 5.7%
CN(C)S(=O)(=O)N(CC(=O)NCc1ccccc1)c1ccccc1 | -0.6 | 40.6 | 12.9% | -5.1 | -1.5%[5.75 µM] | 25.0%
Cc1ccc(NC(=O)CN2C(=O)NC3(CCc4ccccc43)C2=O)cc1S(=O)(=O)N1CCCCC1 (stereo not drawn) | . | 0.0 | ? | . | ? | -29.3%
COc1ccc(CN(CCNC(=O)CCCCC(=O)NCCN(Cc2ccc(OC)cc2)C(C)C)C(C)C)cc1 | . | ? | 11.2µM* | . | . | .
CC1(C(=O)Nc2ccc3c(c2)OCCO3)CC1(Cl)Cl (stereo not drawn) | 23.1* | 18.4 | -3.4% | 42.3* | ? | 30.9%
COc1ccc(NC(=O)c2cc([N+](=O)[O-])ccc2N2CCCCC2)cc1OC | . | -18.1 | 25.1µM* | . | . | .
c1cncc(-c2nc(NCCCN3CCOCC3)c3c4c(sc3n2)CCC4)c1 | 7.0 | 0.0 | ? | -4.3 | ? | 11.7µM*
CC(=O)c1c(C)[nH]c(C(=O)OCC(=O)NCc2ccccc2)c1C | . | -3.8 | . | . | . | .
CCN(Cc1ccncc1)C(=S)Nc1ccc(Cl)cc1 | -1.3 | -28.5 | -20.9% | -14.7 | 9.1% | -4.3%
Cc1cccc(NC(=O)[C@@H]2CCCN2C(=O)OC(C)(C)C)c1 | -1.1 | 9.0 | 12.4% | -0.9 | 16.6% | 37.3%
COc1cc2nc(N3CCN(c4cc(C)ccc4C)CC3)nc(N)c2cc1OC | -15.0 | -98.3* | 7.08µM* | -21.2 | 0.0% | 1.85µM*
Cc1cc(-c2ccc(C)c(S(=O)(=O)NCCCN3CCN(c4ccccc4F)CC3)c2)on1 | 5.0 | 0.0 | ? | 5.2 | 4.65µM* | ?
COc1cccc(-n2c(SCC(=O)Nc3ccc4c(c3)OCO4)nc3c([nH]c4ccccc43)c2=O)c1 | . | -3.3 | . | . | . | .
Cc1cccc(NC(=O)[C@H](NC(=O)[C@@H]2Cc3ccccc3CN2)c2ccccc2)c1 | 26.3* | . | 28.2% | 16.7 | ? | -14.0%
Cc1ccc(S(=O)(=O)Nc2ccccc2-c2ccccc2)cc1 | -5.3 | -10.0 | ? | -7.9 | 11.7µM* | -6.2%
CC(C)N1CCC(NC(=O)Nc2ccc3c(c2)OCO3)CC1 | 28.7* | 4.9 | -14.9% | 27.8 | -5.5% | 50.6%
Nc1c(C(=O)NCCc2ccccc2)nnn1CC(=O)Nc1ccc(Cl)cc1 | . | -28.7 | . | . | . | .
